The text below walks through data of PubChem BioAssay (NCI).

SMILES strings stand for the structures. About 83,000 compounds went through this panel and 20% of them were active in at least one assay; those are over-represented in the sample as a whole.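 Testing used 96-well plates and a 48-hour single-concentration exposure. Example: -40 means 40% of the starting cells died.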 Active and inactive are the calls of the source. Rule for the calls: active = growth percent below 10; inactive = the rest.

For this assay, the system named is HL-60(TB) leukemia. The assay is described as follows: NCI-60 one-dose screen, 48 h (100 = growth as untreated, 0 = no growth, -100 = all killed). The conditions noted are these: 10 µM unless noted.
In the case of `CCOC(=O)c1c(Cl)c2c(n1Cc1ccc(OC)cc1)-c1oncc1CCC2`, the growth is 78.9% (inactive).

For `O=C(O)CN1C(=O)c2cccc3cccc(c23)C1=O`, the growth is 118% (inactive).

Consider `COc1cc(C(=O)/C(C)=C/c2c[nH]c3ccccc23)cc(OC)c1OC`, for which the growth is -9.27% (active).

As to `C=CCc1cc(C)ccc1NC(C(=O)NCC(=O)OC)c1ccccc1` (stereo not drawn), the growth is 103% (inactive).

`O=C(CCCC(=O)Nc1ccc(-n2nnc3cc(Cl)c(Cl)cc32)cc1)Nc1ccc(-n2nnc3cc(Cl)c(Cl)cc32)cc1`: the growth was 75.9% (inactive).

For the molecule `COc1cc(CN)ccc1O`, the growth is 73.9% (inactive).

Regarding `COC(=O)[C@H](C)NC(=O)[C@@H](OC)[C@@H]1Cc2cc3cc(OC4CC(OC5CC(O)C(O)C(C)O5)C(O)C(C)O4)c(C)c(O)c3c(O)c2C(=O)[C@H]1OC1CC(OC2CC(OC3CC(C)(O)C(O)C(C)O3)C(O)C(C)O2)C(O)C(C)O1` (stereo partly drawn), the growth is 20.8% (inactive).

On to `CCCCCCCCCCCCCCCC(=O)NS(=O)(=O)OC[C@H]1O[C@@H](n2cnc3c(N)ncnc32)[C@H](O)[C@@H]1O`, for which the growth is -11.6% (active).

As to `CC(C)C1=NOC(=O)C1=Cc1cn(-c2ccccc2)nc1-c1ccccc1`, the growth was -45.2% (active).

For the molecule `Cc1cccc2c1C[C@@]1(C2=O)C(c2ccc(C(C)(C)C)cc2)=NOS1=O` (stereo partly drawn), the growth is 100% (inactive).

For the molecule `c1ccc(OCCC[P+](c2ccccc2)(c2ccccc2)c2ccccc2)cc1`, the growth was -57.3% (active).

`Oc1ccccc1N=Cc1c(O)ccc2ccccc12`: the growth is 8.97% (active).

Take `CC(C)(C)CC(C)(C)c1ccc(O)c(Cc2ccc(Cl)cc2Cl)c1`: the growth was -61.6% (active).
